aSyn rescue = rescues yeast growth from alpha-synuclein toxicity; Potency, µM (series often up to 46.1 µM), for the others: at the highest dose growth rescue (activation), usual class: activators; Yeast expressing alpha-synuclein, growth rescue, BacTiter-Glo, 24 h; hit rate 0.14% among 370,000; also: % of control where 0% means no effect; nearly all actives have a fitted effect of over 65% in size
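Readout is rescue of growth in alpha-synuclein-expressing yeast, so inhibitors of toxicity appear as activators. Growth after 24 hr at 30 deg C in galactose medium is quantified by luminescence.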
Abeta yeast res = compounds reversing amyloid beta toxicity in yeast; AID 1347071; Potency, µM (series often up to 46.1 µM), actives largely listed as activators; hit rate 0.063% among 410,000; yeast expressing A-beta42, growth rescue, OD600, 48 h; response scale: 0% DMSO, 100% iron-clioquinol control; also: nearly all actives have a fitted effect of over 55% in size
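Yeast growth medium received pinned compounds, then yeast cells expressing toxic A-beta were added; plates incubated at 30 C for 48 hr. Growth read as absorbance at 600 nm, normalized to DMSO and equimolar FeCl3 plus clioquinol controls.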
FUS yeast rescue = suppressors of FUS proteinopathy in yeast; S. cerevisiae FUS-expressing, growth rescue, OD600, 24 h; Potency, µM (highest dose often 76.6 µM), usual class: activators; hit rate 0.24% among 390,000; AID 1347120;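 also: plate controls were DMSO vehicle for no effect and reference control for full effect; nearly all actives have a fitted effect of over 55% in size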
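Compound concentration series was pinned onto galactose-induced FUS-expressing yeast seeded at OD 0.005. Plates sat 24hr at 30C; absorbance at 600 nm gave growth. DMSO served as background control.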
TDP43 rescue = rescues yeast growth from TDP-43 toxicity | TDP-43 expressing yeast growth rescue, BacTiter-Glo, 24 h | AID 652104 | Potency, µM (highest dose often 46.1 µM), for inactives: top-dose growth rescue (activation), hits mostly activators | hit rate 1.8% among 410,000; also: % of control where 0% means no effect; nearly all actives have a fitted effect of over 50% in size
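Readout is BacTiter-Glo luminescence of cell growth, so inhibitors register as activators. TDP-43-expressing yeast at OD600=0.02 in galactose medium, after raffinose pregrowth to mid-log, were incubated with compound for 24 hr at 30 deg C.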
The depositor's hits bear a star; [ ] = dose if it differs, or a comment. An excerpt weighted towards active compounds, which were near 2.1% of everything screened. Calls follow the shape of the dose curve; as a rule, active = well fitted curve in the direction sought with a large enough effect; inconclusive = small, poorly fitted or top-dose-only effect, or another doubt; inactive = no such curve, though single readings can be large; an effect the other way counts as inactive or inconclusive. Potency is read from the fitted curve at half-maximal effect.

Screening Cc1cc(C)cc(C(=O)OCCCN(C)C2CN(Cc3cn(Cc4ccc([N+](=O)[O-])cc4)nn3)S(=O)(=O)C2)c1 (stereo not given) returned FUS yeast rescue inactive.
`O=C(Nc1nc(-c2cc3ccccc3oc2=O)cs1)c1ccco1` gave aSyn rescue -7.5%, Abeta yeast res inactive, FUS yeast rescue inactive and TDP43 rescue 3.55µM*.
O=C1NC(c2ccc(Br)cc2)Nc2ccccc21 (stereo not given) was read as aSyn rescue 0.2%, Abeta yeast res inactive, FUS yeast rescue inactive and TDP43 rescue -4.1%.
CCCCCCCCCCS(=O)(=O)N/N=C/c1ccc(O)cc1 was read as aSyn rescue inconclusive, Abeta yeast res inactive, FUS yeast rescue inactive and TDP43 rescue 14.1µM*.
Screening Cn1c(SCc2cccc(C(F)(F)F)c2)nnc1-c1ccco1 returned aSyn rescue 16.9%, Abeta yeast res inactive, FUS yeast rescue inactive and TDP43 rescue 20µM*.
Screening Cc1cc(C)c(S(=O)(=O)n2ccc3ccccc32)c(C)c1 returned aSyn rescue 6.7%, Abeta yeast res inconclusive, FUS yeast rescue inactive and TDP43 rescue 18.6%.
`COc1ccccc1N1CCN(C(=O)c2nc(SC)ncc2Cl)CC1` gave Abeta yeast res inactive, FUS yeast rescue inactive and TDP43 rescue 35.5µM*.
CCc1cccc(NC(=O)C2CCCN2S(=O)(=O)c2ccc3nc(-c4ccccc4)[nH]c3c2)c1 (stereo not given) was read as Abeta yeast res inactive, FUS yeast rescue inactive and TDP43 rescue inconclusive.
For O=c1c(Cl)cc(Cl)nn1-c1ccccc1 the results were aSyn rescue -1.3%, Abeta yeast res inactive and TDP43 rescue 25.1µM*.
Cc1ccccc1NC(=O)c1ccc(F)c(S(=O)(=O)N(C)C2CCCCC2)c1 was read as Abeta yeast res inconclusive, FUS yeast rescue inconclusive and TDP43 rescue 15.8µM*.
`O=S(=O)(NNC(=S)Nc1ccc(S(=O)(=O)Nc2ncccn2)cc1)c1ccc(Br)cc1` gave aSyn rescue inconclusive, Abeta yeast res inactive, FUS yeast rescue inactive and TDP43 rescue 3.98µM*.
`Cc1cc(Nc2cccc(C(F)(F)F)c2)nc2ccc(NC(=O)Cc3ccc(Cl)cc3)cc12` gave Abeta yeast res inactive, FUS yeast rescue inactive and TDP43 rescue 14.1µM*.
Screening CCCCNC(=O)C1C(c2ccccc2)=Nc2ccccc2N1C(=O)c1ccc(C(F)(F)F)cc1 (stereo not given) returned aSyn rescue -18.6%, Abeta yeast res inactive, FUS yeast rescue inconclusive and TDP43 rescue 9.0%.
`O=C(NCc1ccccn1)C1Nc2ccc(OC(F)(F)F)cc2C2C=CCC12` (stereo not given) gave aSyn rescue -2.7%, Abeta yeast res inactive, FUS yeast rescue inactive and TDP43 rescue 17.8µM*.
COc1cc(C=Nn2c(-c3ccccc3F)n[nH]c2=S)ccc1OCc1ccccc1 was read as FUS yeast rescue inactive.
`CCN(CC)C(=O)CSc1nc(N)c(C#N)c(-c2cccs2)c1C#N` gave aSyn rescue -6.4%, Abeta yeast res inactive, FUS yeast rescue inactive and TDP43 rescue 13.0%.
For CC(C)c1cccc(-c2csc(C(O)c3ccc(F)c(F)c3)n2)c1 (stereo not given) the results were aSyn rescue -29.2%, Abeta yeast res inactive, FUS yeast rescue inactive and TDP43 rescue -72.2%.
COc1ccc(-n2nc(C(=O)Nc3ccc(C(C)=O)cc3)nc2-c2ccccc2)cc1 was read as Abeta yeast res inactive, FUS yeast rescue inactive and TDP43 rescue 22.4µM*.
Screening C/C=C/c1cc(OC)c2c(c1)[C@H](C)[C@@H](c1ccc(O)c(OC)c1)O2 returned aSyn rescue 7.94µM*, Abeta yeast res inactive, FUS yeast rescue inactive and TDP43 rescue 27.5%.
`COc1ccc(C2c3[nH]c4ccc(OC)cc4c3CCN2C(=O)Nc2ccccc2)cc1` (stereo not given) gave Abeta yeast res inactive, FUS yeast rescue inconclusive and TDP43 rescue 20µM*.
CC(=O)CC[C@@H]1CC[C@]2(CCCN(S(=O)(=O)c3ccccc3)C2)O1 was read as FUS yeast rescue inactive.
For CC(C)(C)NC(=S)Nc1ccc(Br)cc1 the results were aSyn rescue -17.9%, Abeta yeast res inactive, FUS yeast rescue inactive and TDP43 rescue 15.8µM*.
For CC(=O)CSc1nc2ccc(Nc3nc(N4CCOCC4)nc(N4CCOCC4)n3)cc2s1 the results were aSyn rescue -1.2%, Abeta yeast res inactive, FUS yeast rescue inconclusive and TDP43 rescue 25.1%.

Source: PubChem
